Measurements from PubChem BioAssay (NCATS).
Where “and” joins values, the source holds several entries; their conditions need not be identical. Equal entries are not always repeated. Records with an inconclusive call do not appear. A number with no mark means an inactive call. Calls of active or inactive are those of the source. The call rests on the fitted dose curve; in most records, active means well fitted cell-killing curve with a large enough effect; inconclusive means small, poorly fitted or top-dose-only effect; inactive means flat fitted curve, though single readings scatter.

test: qHTS of pediatric cancer cell lines to identify multiple opportunities for drug repurposing: Confirmatory screen for SK-N-SH cells (AID 1347129); conditions: SK-N-SH neuroblastoma cell viability; series mostly up to 46.1 µM; activity change, negative = cytotoxic: at the top concentration;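 further: cells exposed to compound for 48 h before viability read; nearly all actives have a fitted effect of over 60% in size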
From the text: Drug repurposing or repositioning has been offered as a strategy for drug development in oncology programs. This approach has special potential for childhood cancers and other rare or orphan diseases, where the expected return on new drug development has been a disincentive to pharmaceuticals.
In this project we exploit the poly-pharmacology of drugs to discover new indications via phenotypic screening of a panel of 19 well-characterized cell lines derived from solid tumors seen in children and adolescents. The goal is to identify approved drugs with previously unrecognized anticancer properties that has the potential to reveal new mechanisms and biological processes involved in carcinogenesis or drug resistance. We employed a titration-based paradigm (quantitative high-throughput screening or qHTS), where all compounds were tested at multiple concentrations for their effect on cell viability. Concentration-response curves (CRCs) were derived directly from the primary screen, and both potency and efficacy values were used to identify compounds with robust bioactivity profiles. We screened the NIH Chemical Genomics Center (NCGC) Pharmaceutical Collection (NPC) and Mechanism Interrogation Plate (MIPE) small molecule collections of approved and investigational compounds against these cell lines; and measured metabolically active cells after 48 hours of compound treatment as a proxy for cell viability.
Assay Submitter: Nathalia J. Martinez, National Center for Advancing Translational Sciences, National Institutes of Health, Rockville, MD, USA; email: natalia.martinez@nih.gov
[1] Shen, M et al. Quantitative high-throughput phenotypic screening of pediatric cancer cell lines identifies multiple opportunities for drug repurposing. Oncotarget 2017 Dec 19;9(4):4758-4772. PMID 29435139.
The cells were obtained from University of North Carolina (UNC), Pediatric Preclinical Testing Program (PPT), and Coriell Institute (CI).
qHTS cell viability assay:
Cells were assayed in growth media at a density of 500-1,000 cells/well. Five microliters of cells were dispensed into 1,536-well, white, solid-bottom, TC-treated plates (Greiner Bio One) using a multidrop dispenser and incubated at 37 degrees C, 5% CO2, under a humidified atmosphere for 5 hours. Twenty-three nanoliters of compounds and controls (neutral control DMSO or positive control bortezomib at final concentration of 2.3 µM) were subsequently transferred by Kalypsys pintool. For primary screens, the MIPE collection was tested at 11-point dilutions (final concentrations range from 0.78 nM to 46 µM) and the NPC collection at 8-point dilutions (final concentrations range from 0.59 nM to 46 µM). Compounds tested in follow-up screens were assayed at 11-point dilutions. Cells were incubated for 48 hours, followed by addition of 3 µL of CellTiter-Glo (Promega). After a 15 min incubation at room temperature, samples were analyzed for luminescence intensity using a ViewLux High-throughput CCD imager equipped with clear filters.
Potency means the concentration at half of the fitted maximal effect.

Row | Structure (SMILES) | activity change, negative = cytotoxic | Potency
1 | Nc1nc(N)nc(-c2cc(Cl)ccc2Cl)n1 | 8.61% [at 97.6 µM] | 
2 | C[C@@H](CN1CC(=O)NC(=O)C1)N1CC(=O)NC(=O)C1 | 2.29% | 
3 | CO[C@@]12[C@H](COC(N)=O)C3=C(C(=O)C(C)=C(N)C3=O)N1C[C@@H]1N[C@@H]12 |  | 14.8 µM (active)
4 | COc1nc(N)nc2c1ncn2[C@@H]1O[C@H](CO)[C@@H](O)[C@@H]1O | 7.07% | 
5 | Nc1[nH]c(=O)ncc1F | -3.5% | 
6 | CC(C)NCC(O)c1ccc(NS(C)(=O)=O)cc1 (stereo not given) | 10.2% | 
7 | COc1ccc(-c2ccc3cc(C(=O)O)ccc3c2)cc1C12CC3CC(CC(C3)C1)C2 | -21.9% | 
8 | Cc1cccc(N(C)C(=S)Oc2ccc3ccccc3c2)c1 | -3.69% | 
9 | CCOC(=O)c1ccc(C#Cc2ccc3c(c2)C(C)(C)CCS3)nc1 | 6.28% | 
10 | N=C(N)c1ccc(OCCCCCOc2ccc(C(=N)N)cc2)cc1 | 2.05% | 
11 | COc1cc2nc(N3CCCN(C)CC3)nc(NC3CCN(Cc4ccccc4)CC3)c2cc1OC |  | 8.33 µM (active)
12 | CC1CC2C3CCC4=CC(=O)C=C[C@]4(C)[C@@]3(F)[C@@H](O)C[C@]2(C)[C@@]1(O)C(=O)CO (stereo not given in full) | -14.4% | 
13 | CN1CCCC(n2nc(Cc3ccc(Cl)cc3)c3ccccc3c2=O)CC1 (stereo not given) |  | 20.9 µM (active)
14 | Oc1c(Cl)cc(Cl)c2cccnc12 |  | 20.9 µM (active)
15 | CCC(=O)O[C@]1(C(=O)SCF)[C@H](C)C[C@H]2[C@@H]3C[C@H](F)C4=CC(=O)C=C[C@]4(C)[C@@]3(F)[C@@H](O)C[C@@]21C | -4.02% | 
16 | O=S(=O)(O)CCS | -13.1% | 
17 | CN(C)c1ccc(C(=C2C=CC(=[N+](C)C)C=C2)c2ccc(N(C)C)cc2)cc1 |  | 1.32 µM (active)
18 | CC(C)C[C@H](NC(=O)[C@H](CCc1ccccc1)NC(=O)CN1CCOCC1)C(=O)N[C@@H](Cc1ccccc1)C(=O)N[C@@H](CC(C)C)C(=O)[C@@]1(C)CO1 |  | 0.209 µM (active)
19 | CCOC(=O)[C@H](CCc1ccccc1)N[C@H]1CS[C@H](c2cccs2)CN(CC(=O)O)C1=O | 4.18% | 
20 | C[C@@H]1C[C@H]2[C@@H]3CCC4=CC(=O)C=C[C@]4(C)[C@@]3(Cl)[C@@H](O)C[C@]2(C)[C@@]1(OC(=O)c1ccco1)C(=O)CCl |  | 14.8 µM (active)

Row | Structure (SMILES) | activity change, negative = cytotoxic | Potency
21 | COc1cc([C@@H]2c3cc4c(cc3[C@H](O)[C@H]3COC(=O)[C@H]23)OCO4)cc(OC)c1OC | 6.83% | 
22 | Cn1nnc2c(C(N)=O)ncn2c1=O | -2.93% | 
23 | COC(=O)Nc1nc2ccc(Sc3ccccc3)cc2[nH]1 |  | 5.9 µM (active)
24 | Nc1nc(=S)c2[nH]cnc2[nH]1 |  | 4.18 µM (active) and 3.72 µM (active)
25 | CNS(=O)(=O)CCc1ccc2[nH]cc(C3CCN(C)CC3)c2c1 | 8.21% | 
26 | CNC(=O)c1cc(Oc2ccc(NC(=O)Nc3ccc(Cl)c(C(F)(F)F)c3)cc2)ccn1 |  | 20.9 µM (active)
27 | O=C(NCC1CN(c2ccc(N3CCOCC3=O)cc2)C(=O)O1)c1ccc(Cl)s1 (stereo not given) | 2.61% | 
28 | CCC(=O)O[C@]1(C(=O)CCl)[C@@H](C)C[C@H]2[C@@H]3CCC4=CC(=O)C=C[C@]4(C)[C@@]3(F)[C@@H](O)C[C@@]21C | 0.305% | 
29 | CC(C)(C)C(=O)OCOP(=O)(COCCn1cnc2c(N)ncnc21)OCOC(=O)C(C)(C)C | 6.19% | 
30 | Nc1nc(N)c2nc(CNc3ccc(C(=O)NC(CCC(=O)O)C(=O)O)cc3)cnc2n1 (stereo not given) | -1.34% | 
31 | O=NN(CCCl)C(=O)NC1CCCCC1 | -1.01% | 
32 | CS(=O)(=O)c1ccc([C@@H](O)[C@@H](CO)NC(=O)C(Cl)Cl)cc1 | -5.33% | 
33 | COc1cc2c(Nc3ccc(Br)cc3F)ncnc2cc1OCC1CCN(C)CC1 |  | 16.6 µM (active)
34 | CC(C)(C#N)c1cc(Cn2cncn2)cc(C(C)(C)C#N)c1 | -4.74% | 
35 | CCCCOc1ccc(CC(=O)NO)cc1 | 0.574% | 
36 | CNNCc1ccc(C(=O)NC(C)C)cc1 | -1.86% | 
37 | CC(C(=O)O)c1ccc2c(c1)CC(=O)c1ccccc1S2 (stereo not given) | 2.09% | 
38 | COC(=O)Nc1nc2ccc(S(=O)c3ccccc3)cc2[nH]1 (stereo not given) |  | 2.96 µM (active)
39 | COC(=O)Nc1nc2ccc(C(=O)c3ccccc3)cc2[nH]1 | -4.84% | 
40 | NC(=O)c1cccnc1 | -1.32% | 
